Assay results: PubChem BioAssay (NCATS)
Inconclusive results are not listed. Calls of active or inactive are those of the source. The call rests on the fitted dose curve; in most records, active means well fitted activation curve with a large enough effect; inconclusive means small, poorly fitted or top-dose-only effect; inactive means no such curve, though single readings can be large or run the other way.

target: Cellular tumor antigen p53 (Homo sapiens) (UniProt P04637); test: Primary qHTS for small molecule compounds that upregulate eGFP-tagged delta133p53alpha (in N-terminal) cells. (AID 2060322); conditions: NCI-H358 eGFP-delta133p53alpha fluorescence, 24 h; activation: stronger effect = higher value; further: nearly all actives have a fitted effect of over 75% in size;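 on activation: series mostly up to about 56 µM; 0% = DMSO vehicle and 100% = reference activator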
Summary of the method: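 NCI-H358 cells pre-induced 24 h with 10 ng/ml doxycycline to express N-terminal eGFP-delta133p53alpha, then dosed 24 h at 37C without doxycycline; fixed, Hoechst-stained, GFP intensity by laser scanning cytometry, normalized to DMSO (0%) and 57.5 uM 5-azacytidine (100%).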
Potency means the concentration at half of the fitted maximal effect.

Cellular tumor antigen p53 (Homo sapiens), sequence (P04637 whole entry, looked up): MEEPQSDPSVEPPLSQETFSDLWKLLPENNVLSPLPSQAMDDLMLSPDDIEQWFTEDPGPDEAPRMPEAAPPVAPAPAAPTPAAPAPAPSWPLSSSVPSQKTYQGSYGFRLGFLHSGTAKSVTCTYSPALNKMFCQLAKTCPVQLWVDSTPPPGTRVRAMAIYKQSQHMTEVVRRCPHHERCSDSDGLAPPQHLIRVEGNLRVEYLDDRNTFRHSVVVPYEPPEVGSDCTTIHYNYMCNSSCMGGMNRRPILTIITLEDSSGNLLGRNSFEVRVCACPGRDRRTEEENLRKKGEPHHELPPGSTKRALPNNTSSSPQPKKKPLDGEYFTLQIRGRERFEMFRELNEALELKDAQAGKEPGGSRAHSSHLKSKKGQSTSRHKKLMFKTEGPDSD

SMILES | activation | Potency
C=CC(C)(C)C12Nc3c(ccc4c3OC(C)(C)C=C4)C1(O)CC1C(=O)N3CCCC3C(=O)N12 (centres undefined) | -0.763% (inactive) | 
C[C@@H]1O[C@@H](O[C@H]2[C@H](OC(=O)[C@]34CCC(C)(C)C[C@H]3C3=CCC5[C@@]6(C)C[C@@H](O)[C@@H](O[C@@H]7O[C@H](CO)[C@@H](O)[C@H](O)[C@H]7O)[C@@](C)(CO)C6[C@H](O)C[C@@]5(C)[C@]3(C)CC4)OC[C@H](O)[C@@H]2O)[C@H](O)[C@H](O[C@@H]2OC[C@](O)(CO)[C@H]2O)[C@H]1O[C@@H]1OC[C@@H](O)[C@H](O[C@H]2O[C@H](C)[C@@H](O)[C@H](O)[C@@H]2O)[C@H]1O (some centres undefined) | 6.25% (inactive) | 
CC(C)C1CCC(CO)=CC1/C=C(\CO)C(=O)OCC1(O)CCC(C(C)C)C2C=C(C(=O)O)COC(=O)C21 (centres undefined) | 9.16% (inactive) | 
C=C1C(O)CC2C(C(=O)O)=COC(O[C@@H]3O[C@H](COC(=O)c4ccc(O)cc4)[C@@H](O)[C@H](O)[C@H]3O)C12 (some centres undefined) | -6.11% (inactive) | 
C=C1C(=O)O[C@@H]2/C=C(/C)CC3C=C(C[C@H](OC(=O)/C(C)=C\C)[C@@H]12)C(=O)O3 (some centres undefined) |  | 11.7 µM (active)
C=C(C(=O)O)C1CC(O)C2(C)CCCC(C)(O)C2C1 (centres undefined) | 1.53% (inactive) | 
O=C(C1=CCN2c3c(cccc31)OC[C@H]2CN1CCOCC1)c1cccc2ccccc12 | 27.7% (inactive) | 
NC1CCC(Nc2cc(-c3cccc(NCc4cccc(F)c4)n3)c(Cl)cn2)CC1 (centres undefined) |  | 1.51 µM (active)
CC1CCCC(O)CC(=O)c2c(O)cc(O)cc2CC(=O)O1 (centres undefined) | 4.58% (inactive) | 
